# G9a block – qHTS Assay for Inhibitors of Histone Lysine Methyltransferase G9a; G9a H3K9 monomethylation, AlphaScreen, 2 h; Potency, µM (highest dose often 102 µM), without a hit: at the highest dose activity, negative = inhibition, actives largely listed as inhibitors; 350,000 compounds, 8.8% hits; AID 504332, 2011; further: on the % scale 0 is the no-effect control and ±100 the full control effect; nearly all actives have a fitted effect of over 75% in size
# Target sequence (Q96KQ7 913-1193 limits assumed): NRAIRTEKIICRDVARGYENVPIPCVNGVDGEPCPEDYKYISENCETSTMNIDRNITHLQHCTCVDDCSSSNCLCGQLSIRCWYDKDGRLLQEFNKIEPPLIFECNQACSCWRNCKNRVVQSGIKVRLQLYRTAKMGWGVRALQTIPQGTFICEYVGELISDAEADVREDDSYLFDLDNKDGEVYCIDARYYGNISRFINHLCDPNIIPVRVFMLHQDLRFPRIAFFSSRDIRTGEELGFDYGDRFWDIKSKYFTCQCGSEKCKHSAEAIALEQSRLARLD
#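 AlphaScreen read-out: biotin-H3K9 peptide (500 nM) methylation by 20 nM enzyme with 20 uM SAM, 2 h at room temperature after 15 min compound preincubation; anti-monomethyl H3K9 antibody plus donor/acceptor beads, 10 min dark.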
# JMJD2A Tudor – qHTS Assay for Inhibitors of JMJD2A-Tudor Domain | AlphaScreen JMJD2A-Tudor / H3K4me3 peptide binding | 390,000 compounds, 4.4% hits | Lysine-specific demethylase 4A (Homo sapiens), O75164 | Potency, µM (doses to about 114 µM), for the others: at the highest dose activity change, negative = inhibition, hits mostly inhibitors; further: on the % scale 0 is the no-effect control and ±100 the full control effect; nearly all actives have a fitted effect of over 50% in size
# PLK1 PBD block – qHTS for Inhibitors of PLK1-PDB (polo-like kinase 1 - polo-box domain): Primary Screen. Plk1 PBD binding of FITC phosphopeptide, fluorescence polarization. Potency, µM, inactives show max response, negative = inhibition, hits mostly inhibitors. 360,000 compounds, 2.8% hits; further: series mostly up to about 57 µM; on the % scale 0 is the no-effect control and ±100 the full control effect; nearly all actives have a fitted effect of over 65% in size
# BAZ2B inh – qHTS Assay for Inhibitors of BAZ2B; 360,000 compounds, 4.4% hits; Bromodomain adjacent to zinc finger domain protein 2B (Homo sapiens), Q9UIF8; Potency, µM (top dose mostly 114 µM), without a hit: at the highest dose activity change, negative = inhibition, usual class: inhibitors; AID 504333, 2011; AlphaScreen BAZ2B-H3K14Ac peptide displacement; further: on the % scale 0 is the no-effect control and ±100 the full control effect; nearly all actives have a fitted effect of over 60% in size
#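 Complex of BAZ2B and biotin-H3K14Ac (50 nM apiece) forms over 30 min at RT, then faces library compounds up to 110 uM for another 30 min; AlphaScreen beads added, 20 min dark incubation, luminescence read.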
# HP1b chromo inh – HTS for Inhibitors of HP1-beta Chromodomain Interactions with Methylated Histone Tails; Chromobox protein homolog 1 (Homo sapiens), P83916; AlphaScreen HP1-beta / biotin-H3K9me3 peptide binding; Potency, µM (doses to about 114 µM), inactives show at the top dose activity change, negative = inhibition, actives largely listed as inhibitors; 390,000 compounds, 0.56% hits; further: nearly all actives have a fitted effect of over 70% in size
# Target sequence (P83916 whole entry, looked up): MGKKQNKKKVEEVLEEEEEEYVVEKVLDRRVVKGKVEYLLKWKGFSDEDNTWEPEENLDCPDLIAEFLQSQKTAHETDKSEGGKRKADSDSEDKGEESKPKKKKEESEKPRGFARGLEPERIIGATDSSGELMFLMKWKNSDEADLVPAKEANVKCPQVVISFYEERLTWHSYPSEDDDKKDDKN
#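 HP1-beta protein (50 nM final) preincubated 30 min at room temperature with biotinylated H3(1-18)K9me3 peptide (50 nM) in PBS pH 7.4, 0.01% Tween-20, then compound added for 30 min. AlphaScreen streptavidin donor/nickel chelate acceptor beads (10 ug/mL final), 30 min dark, luminescence read.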
# Sfp PPTase inh – qHTS Assay for Inhibitors of Bacillus subtilis Sfp phosphopantetheinyl transferase (PPTase). Biochemical Sfp PPTase activity, qHTS. Potency, µM, without a hit: largest response in the series, negative = inhibition, usual class: inhibitors. 310,000 compounds, 3.5% hits;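 further: the enzyme is Sfp with the accession as filed and its product quenches rhodamine fluorescence; 0% = enzyme reaction without inhibitor and -100% = no enzyme wells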
#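 Fluorescence-quenching assay: 15 nM Sfp-PPTase preincubated 15 min at room temperature with compound, then 5 uM rhodamine-CoA and 12.5 uM BHQ-2-labelled YbbR peptide added. Fluorescence (ex 525/em 598 nm) read at start and after 30 min; difference gives rate.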
# Numbers without * were called inactive; ? = inconclusive; . = no result shown; [ ] = another dose, or the depositor's remark. Rows were chosen to be rich in hits. Some 12% of all compounds tested hit in one or more screens of this group. The call rests on the fitted dose curve; in most records, active means well fitted curve in the direction sought with a large enough effect; inconclusive means small, poorly fitted or top-dose-only effect, or another doubt; inactive means no such curve, though single readings can be large; an effect the other way counts as inactive or inconclusive. Potency means the concentration at half of the fitted maximal effect.
SMILES,G9a block,JMJD2A Tudor,PLK1 PBD block,BAZ2B inh,HP1b chromo inh,Sfp PPTase inh
Cc1c(C#N)c(O)n(CCO)c(=O)c1N=Nc1ccc(S(N)(=O)=O)cc1,-50%[59 µM],-10%,6%,79µM*,32%,1%
CN(C)c1ccc(/C=C/c2nc(-c3ccccc3O)n(-c3ccccc3)n2)cc1,?,?,.,?,2%,.
O=C1/C(=C/c2cccs2)SC(=S)N1CCC(=O)N1CCCCC1CCO (configuration not stated),50µM*,?,-18%,22µM*,6%,-12%
CCC1CCCCN1CCCNC(=O)Cn1cnc2sc(C)c(S(=O)(=O)N3CC(C)CC(C)C3)c2c1=O (configuration not stated),2%,-15%,-2%,-13%,17%[57 µM],4%
COc1cc(Cn2ccnc2)c(OC)cc1Cn1ccnc1,?,-35%,-15%,79µM*,6%,4%
CCCC(C)(C)C(=O)N1CCC1(C)C(=O)NS(=O)(=O)c1ccccc1Cl (configuration not stated),.,.,8%,.,.,.
O=C(/C=C/c1ccc(Br)o1)NC(c1ccccc1)c1ccccc1,18µM*,?,?,-37%,?,20µM*
Cc1cccc2c(=O)cc(C)n(CC(N)=O)c12,.,12%,3%,0%,62%,-9%
NC(=O)c1ccccc1NC(=O)c1cc(S(=O)(=O)N2CCCCC2)ccc1N1CCOCC1,?,-18%,-5%,-1%,30%,.
COc1ccc(-c2sc3cc(OC)c(OC)cc3c2C#CCO)cc1,.,20µM*,-13%,.,24%,.
Cc1ccc(CN2CCN(/N=C/c3cccs3)CC2)cc1,?,-25%[57.1 µM],-8%,45µM*,?,-3%
CN1C(=O)[C@H]2[C@@H](c3ccc(C(F)(F)F)cc3)N[C@]3(CCCN(Cc4cccn4C)C3=O)[C@H]2C1=O,.,.,-10%,.,.,.
CCC(=O)NC(c1cccs1)c1cc(Cl)c2ccccc2c1O (configuration not stated),2%[0.501 µM],-24%,.,?,26%,.
COC(=O)c1cc(NC(=O)Cc2cccs2)cc(C(=O)OC)c1,?,45µM*,?,50µM*,?,16%
CCOCCCNCc1ccc(OCc2ccccc2Cl)cc1,5%[59 µM],-1%,2%,8%,28%,10%
CCN(CC(=O)Nc1c(F)cccc1F)C(=O)c1nc2nccc(C)n2n1,-2%[59 µM],-33%,-10%,8%,29%,.
CCOC(=O)COc1ccc(S(=O)(=O)N2CCN(c3ccc(OC)cc3)CC2)cc1,4%,28µM*,?,-5%,-16%,10%
O=S(=O)(Nc1ccc(N2CCCCC2)cc1)c1ccc(F)cc1F,45µM*,?,-5%,?,-35%,-25%
Cc1ccc(Cl)cc1N1CCN(C(=O)c2cnc(N3CCOCC3)c3ccccc23)CC1,10%[59 µM],-25%,.,-18%,6%[57 µM],.
O=C(Nc1cccc(S(=O)(=O)N2CCOCC2)c1)c1cccc(S(=O)(=O)N2CCCCC2)c1,?,-18%,-4%,3%,16%,.
Cc1cc(/C=N/Nc2ccc([N+](=O)[O-])cn2)c(C)n1-c1ccccc1,?,-32%,0%,?,7%,-23%
O=C(Cn1c(=O)oc2cc(S(=O)(=O)NCc3ccccc3)ccc21)NCc1ccccc1Cl,7%[59 µM],-2%,.,-6%,16%,.
O=C1C2C3C=CC(C4CC34)C2C(=O)N1CCCCN1CCN(c2ccc(F)cc2)CC1 (configuration not stated),.,-18%,5%,.,0%,.
CCN(CCCNC(=O)c1cc2c(=O)n(C)c3ccccc3c2s1)Cc1ccccc1,?,-27%,.,.,8%,.
COCc1cc(C)nc(OCC(=O)N/N=C/c2ccc(-c3cccc([N+](=O)[O-])c3)o2)c1C#N,50µM*,.,.,-36%,.,-10%
SMILES,G9a block,JMJD2A Tudor,PLK1 PBD block,BAZ2B inh,HP1b chromo inh,Sfp PPTase inh
O=C(C1=C(O)C(=O)N(c2ncccn2)C1c1ccc(Cl)cc1)c1ccco1 (configuration not stated),.,-22%,-8%,71µM*,18%,-5%
CCCN(CCC)C1=N/C(=C\c2ccco2)C(=O)N1c1ccccc1,?,-23%,-12%,50µM*,1%,35µM*
COc1ccc(NCCNc2ccc(OC)cc2)cc1,9%[0.0925 µM],?,-3%,50µM*,-18%,-3%
CCC(Sc1nc(-c2ccccc2)c(-c2ccccc2)[nH]1)C(=O)O (configuration not stated),50µM*,-27%,-15%,-21%,8%,15%
CN(C(=O)c1ccno1)c1nnc(-c2ccccn2)s1,?,?,-5%,50µM*,49%,17%
O=C(Nc1cccnc1)c1cccc(NC(=O)c2ccco2)c1,40µM*,-1%,-1%,5%,26%,27%
Cc1ccc(S(=O)(=O)N(C)c2ccc(OC(=O)c3cc(=O)[nH]c4ccccc34)cc2)cc1,.,-17%,-5%,.,65%,.
COc1ccc(N2CCN(CC(O)COc3ccc(C(C)(C)C)cc3)CC2)cc1 (configuration not stated),?,79µM*,.,?,-1%,.
COc1ccc(N2C(=O)CSC23C(=O)N(CC(=O)NCc2ccccc2)c2ccccc23)cc1 (configuration not stated),-6%[59 µM],-10%,.,7%[57.1 µM],27%,.
O=C(Nc1ccc(N2CCOCC2)cc1)C1(c2ccc(Cl)cc2)CCC1,45µM*,-33%,-6%,?,-6%,12%
c1ccc(CNc2ccc3ccccc3n2)nc1,11%,8.9µM*,-3%,-5%,8%,-3%
CC(C)(C)C(C(=O)Oc1ccccc1)c1ccccc1 (configuration not stated),-3%[0.501 µM],46%,-4%,106%,78%,.
Cc1ccc(C)n1-c1nnc(N2CCCC(C(=O)Nc3ccc(C(C)C)cc3)C2)s1 (configuration not stated),7%[59 µM],-16%,.,-6%,2%,.
CSC1=C(C#N)C(CC(C)C)C(C(C)=O)=C(C)N1 (configuration not stated),50µM*,12%,-17%,6%,53%,9%
CC(=O)C1=C(C)NC(SCC(=O)Nc2nc3ccccc3s2)=C(C#N)C1c1ccc(Cl)cc1 (configuration not stated),8.9µM*,-32%,-10%,-25%,10%,40µM*
CS(=O)(=O)N1CCC(C(=O)O)CC1,0%,-13%,-10%,5.6µM*,13%,8%
